PubChem BioAssay (Tox21)
Several values for one entry are separate records, joined by “and”; a condition that tells them apart may be missing. Equal entries are not always repeated. Results filed as inconclusive are left out. Activity calls are given as the source filed them. Unless noted, calls follow the shape of the dose curve; as a rule, active = well fitted curve in the direction sought with a large enough effect in the repeat runs; inconclusive = weak or mixed curves; inactive = no such curve, though single readings can be large; an effect the other way counts as inactive or inconclusive.

Columns and labels:
[1] = qHTS assay to identify small molecule antagonists of the thyroid receptor (TR) signaling pathway (AID 743065); also: nearly all actives have a fitted effect of over 55% in size; also: potency is read from the fitted curve at half-maximal effect; as to activity, negative = inhibition: series mostly up to about 70 µM
Procedure, shortened: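 GH3.TRE-Luc rat pituitary cells (two TREs driving luciferase) were dosed with compound, then stimulated with 1 nM T3 (final) for 23.5 h at 37 C. ONE-Glo luminescence was the read-out, with CellTiter-Fluor fluorescence as the cytotoxicity counter-screen.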

[2] = tested on: thyroid hormone receptor (rat, GH3 cells); test: qHTS assay to identify small molecule agonists of the thyroid receptor (TR) signaling pathway (AID 743066; calls by dose curve)
[3] = qHTS assay to identify small molecule antagonists of the estrogen receptor alpha (ER-alpha) signaling pathway - cell viability counter screen (AID 743074; calls by dose curve;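 also: HEK293 cells carrying ER-alpha-UAS-bla reporter stimulated with 17beta-estradiol; nearly all actives have a fitted effect of over 45% in size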)
[4] = qHTS assay to identify small molecule antagonists of the estrogen receptor alpha (ER-alpha) signaling pathway using the BG1 cell line - cell viability counter screen (AID 743081);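 also: compound given together with 17beta-estradiol as the ER stimulus; nearly all actives have a fitted effect of over 45% in size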; also: potency is read from the fitted curve at half-maximal effect; as to activity change, negative = cytotoxicity: series mostly up to about 70 µM
Aromatase (Homo sapiens) = Aromatase (Homo sapiens) (UniProt P11511); test: qHTS assay to identify aromatase inhibitors (AID 743083); also: nearly all actives have a fitted effect of over 55% in size; also: potency is read from the fitted curve at half-maximal effect; as to activity, negative = inhibition: series mostly up to about 70 µM
[5] = qHTS assay to identify aromatase inhibitors - cell viability counter screen (AID 743084);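 also: cells stimulated with testosterone during compound exposure; nearly all actives have a fitted effect of over 55% in size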; also: potency is read from the fitted curve at half-maximal effect
[6] = molecular target: Aryl hydrocarbon receptor (Homo sapiens) (UniProt P35869); test: qHTS assay to identify small molecule that activate the aryl hydrocarbon receptor (AhR) signaling pathway (AID 743085);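 also: HG2L7.5c1 human HepG2 liver cells with stably integrated DRE-driven firefly reporter; series mostly up to about 70 µM; nearly all actives have a fitted effect of over 15% in size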
Procedure, shortened: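 A multiplexed format paired cell viability (CellTiter-Fluor fluorescence) with AhR-dependent luciferase output (ONE-Glo luminescence) in the same wells of HepG2 DRE-luc cells after 24 h compound exposure at 37C.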

[7] = qHTS assay to identify small molecule that activate the aryl hydrocarbon receptor (AhR) signaling pathway - cell viability counter screen (AID 743086); also: nearly all actives have a fitted effect of over 45% in size; also: potency is read from the fitted curve at half-maximal effect;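 as to viability change, negative = cytotoxic: HepG2 liver cells carrying the AhR DRE luciferase reporter; series mostly up to about 70 µM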
Procedure, shortened: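 HepG2-AhR-luc (HG2L7.5c1) cells, 4000/well, treated 24 h at 37 C with compound; viability measured as CellTiter-Fluor fluorescence after 30 min in the same wells as the luciferase read.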

[8] = molecular target: Peroxisome proliferator-activated receptor gamma (Homo sapiens) (UniProt P37231); test: qHTS assay to identify small molecule agonists of the peroxisome proliferator-activated receptor gamma (PPARg) signaling pathway (AID 743094; active = well fitted activation curve with a large enough effect in the signal ratio in the repeat runs, not every such curve was filed as active; the % refers to the signal ratio)
Procedure, shortened: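 Stably transfected HEK293H cells (GeneBLAzer PPARg UAS-bla) were incubated with test substances for 17 h at 37C after a 5 h pre-incubation; beta-lactamase activity was then detected by FRET substrate fluorescence.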

[9] = molecular target: Peroxisome proliferator-activated receptor gamma (Homo sapiens) (UniProt P37231); test: qHTS assay to identify small molecule antagonists of the peroxisome proliferator-activated receptor gamma (PPARg) signaling pathway (AID 743191; calls by dose curve; also: series mostly up to about 63 µM; nearly all actives have a fitted effect of over 30% in size)
Procedure, shortened: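 GeneBLAzer PPARg UAS-bla HEK293H cells, 5 h post-plating, exposed to compounds 17 h at 37C. LiveBLAzer B/G FRET substrate added for 1 h at room temperature; beta-lactamase reporter read by fluorescence intensity.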

[10] = qHTS assay to identify small molecule antagonists of the peroxisome proliferator-activated receptor gamma (PPARg) signaling pathway - cell viability counter screen (AID 743194); also: nearly all actives have a fitted effect of over 55% in size
Procedure, shortened: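 Cytotoxicity counter screen in PPARg-bla HEK293H cells, same wells as reporter assay. Compounds plus 50 nM rosiglitazone (final) for 17 h at 37 C, then viability read by CellTiter-Glo luminescence.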

[11] = qHTS assay for small molecule agonists of the antioxidant response element (ARE) signaling pathway - cell viability counter screen (AID 743203; calls by dose curve; also: nearly all actives have a fitted effect of over 55% in size; also: potency is read from the fitted curve at half-maximal effect)
Procedure, shortened: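 Cells (ARE-bla HepG2, 2,000/well) receive DMSO-dissolved compounds after a 5 hrs rest. Plates incubate 16 hrs at 37C/5% CO2. CellTiter-Glo luminescence is then recorded after 30 min at room temperature.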

[12] = qHTS assay for small molecule activators of the heat shock response signaling pathway - cell viability counter screen (AID 743209); also: nearly all actives have a fitted effect of over 50% in size
Procedure, shortened: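 Quantitative HTS format, Tox21 10K library. HeLa cells carrying an HSE-driven beta-lactamase reporter were treated 5 h at 37 C, then assessed for viability by CellTiter-Glo luminescence.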

[13] = qHTS assay for small molecule activators of the heat shock response signaling pathway (AID 743210; active = well fitted activation curve with a large enough effect in the signal ratio in the repeat runs, with a control signal flat, not every such curve was filed as active; the % refers to the signal ratio; also: series mostly up to about 63 µM)
Procedure, shortened: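 HSE-bla HeLa cells (beta-lactamase reporter under heat shock response elements), plated overnight, then exposed to compounds 5 h at 37 C; LiveBLAzer B/G FRET substrate added, 2.5 h at room temperature, fluorescence intensity read.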

[14] = molecular target: Estrogen receptor (Homo sapiens) (UniProt P03372); test: qHTS assay to identify small molecule antagonists of the estrogen receptor alpha (ER-alpha) signaling pathway (AID 743069; active = well fitted curve in the direction sought with a large enough effect in the signal ratio in the repeat runs, not every such curve was filed as active; the % refers to the signal ratio)
Procedure, shortened: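 HEK293 ER-alpha-UAS-bla GripTite cells, held overnight in 2% charcoal-stripped FBS, 5,000 cells/well, preincubated 4 h, then compound plus 17beta-estradiol for 18 h at 37C. Beta-lactamase read by LiveBLAzer B/G FRET substrate, 2 h at room temperature.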

[15] = molecular target: Estrogen receptor (Homo sapiens) (UniProt P03372); test: qHTS assay to identify small molecule agonists of the estrogen receptor alpha (ER-alpha) signaling pathway (AID 743075; calls by dose curve)
[16] = molecular target: Estrogen receptor (Homo sapiens) (UniProt P03372); test: qHTS assay to identify small molecule agonists of the estrogen receptor alpha (ER-alpha) signaling pathway using the BG1 cell line (AID 743079); also: nearly all actives have a fitted effect of over 20% in size
[17] = qHTS assay for small molecule agonists of the antioxidant response element (ARE) signaling pathway (AID 743202; active = well fitted activation curve with a large enough effect in the signal ratio in the repeat runs, not every such curve was filed as active; the % refers to the signal ratio)
Procedure, shortened: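 ARE-bla HepG2 cells (beta-lactamase reporter under the antioxidant response element), plated 5 hours, then exposed to compounds 16 hours at 37 C. LiveBLAzer B/G FRET substrate added for 2 hours at room temperature; fluorescence intensity read.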

[18] = qHTS assay to identify small molecule antagonists of the estrogen receptor alpha (ER-alpha) signaling pathway using the BG1 cell line (AID 743080; calls by dose curve;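 also: BG1 cells stimulated with 17beta-estradiol alongside compound; series mostly up to about 70 µM; nearly all actives have a fitted effect of over 25% in size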)
Procedure, shortened: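 Readout is ONE-Glo luminescence, taken 30 min at room temperature after reagent addition, preceded by a CellTiter-Fluor viability read; BG1-Luc-4E2 cells had received compound and 17beta-estradiol for 21.5 h at 37 C.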
% is scaled to controls: 0 for no effect and ±100 for the full control effect.

Sequence of Estrogen receptor (Homo sapiens) (P03372 whole entry, looked up): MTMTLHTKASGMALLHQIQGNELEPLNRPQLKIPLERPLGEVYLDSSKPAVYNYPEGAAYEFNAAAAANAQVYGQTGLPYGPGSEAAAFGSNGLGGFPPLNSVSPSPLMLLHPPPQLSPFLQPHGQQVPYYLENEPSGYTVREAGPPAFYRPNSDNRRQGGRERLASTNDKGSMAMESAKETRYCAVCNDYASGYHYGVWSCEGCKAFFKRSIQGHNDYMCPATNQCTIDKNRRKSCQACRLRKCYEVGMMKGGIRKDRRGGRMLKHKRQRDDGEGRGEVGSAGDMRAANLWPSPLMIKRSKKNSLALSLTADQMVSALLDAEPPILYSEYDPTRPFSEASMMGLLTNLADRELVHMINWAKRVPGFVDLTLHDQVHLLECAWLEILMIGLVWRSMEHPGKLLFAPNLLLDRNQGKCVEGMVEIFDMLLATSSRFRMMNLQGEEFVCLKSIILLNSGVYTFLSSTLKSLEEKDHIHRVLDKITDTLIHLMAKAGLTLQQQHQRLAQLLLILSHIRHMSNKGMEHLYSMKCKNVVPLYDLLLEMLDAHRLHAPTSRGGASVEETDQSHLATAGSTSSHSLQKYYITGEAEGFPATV
Sequence of Peroxisome proliferator-activated receptor gamma (Homo sapiens) (P37231 whole entry, looked up): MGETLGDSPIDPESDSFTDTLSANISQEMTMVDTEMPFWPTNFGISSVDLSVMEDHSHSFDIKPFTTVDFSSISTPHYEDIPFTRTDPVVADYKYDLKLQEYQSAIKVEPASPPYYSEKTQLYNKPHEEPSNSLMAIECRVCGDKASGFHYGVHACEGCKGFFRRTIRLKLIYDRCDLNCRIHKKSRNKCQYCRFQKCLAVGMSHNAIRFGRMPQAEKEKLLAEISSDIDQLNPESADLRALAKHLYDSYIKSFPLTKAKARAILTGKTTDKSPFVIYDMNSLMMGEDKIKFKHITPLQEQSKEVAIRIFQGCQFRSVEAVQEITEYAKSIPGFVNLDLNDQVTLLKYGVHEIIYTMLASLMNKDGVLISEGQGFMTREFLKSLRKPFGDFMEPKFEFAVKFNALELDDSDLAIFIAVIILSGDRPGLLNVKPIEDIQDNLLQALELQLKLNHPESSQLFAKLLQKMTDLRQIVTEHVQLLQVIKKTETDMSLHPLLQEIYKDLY
Sequence of Aromatase (Homo sapiens) (P11511 whole entry, looked up): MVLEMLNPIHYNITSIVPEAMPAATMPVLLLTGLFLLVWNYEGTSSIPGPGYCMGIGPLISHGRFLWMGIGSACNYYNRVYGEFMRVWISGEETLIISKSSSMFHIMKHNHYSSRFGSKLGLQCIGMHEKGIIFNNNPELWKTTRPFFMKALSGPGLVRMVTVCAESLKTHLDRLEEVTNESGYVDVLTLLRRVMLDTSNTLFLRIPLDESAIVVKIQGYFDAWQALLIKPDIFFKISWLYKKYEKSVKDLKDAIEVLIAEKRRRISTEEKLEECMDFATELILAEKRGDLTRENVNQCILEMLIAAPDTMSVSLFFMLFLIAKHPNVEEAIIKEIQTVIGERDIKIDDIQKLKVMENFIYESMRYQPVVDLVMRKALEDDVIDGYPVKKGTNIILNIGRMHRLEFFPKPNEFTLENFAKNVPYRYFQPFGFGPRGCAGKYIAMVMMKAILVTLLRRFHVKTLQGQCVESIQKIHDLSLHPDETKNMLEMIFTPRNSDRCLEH
Sequence of Aryl hydrocarbon receptor (Homo sapiens) (P35869 whole entry, looked up): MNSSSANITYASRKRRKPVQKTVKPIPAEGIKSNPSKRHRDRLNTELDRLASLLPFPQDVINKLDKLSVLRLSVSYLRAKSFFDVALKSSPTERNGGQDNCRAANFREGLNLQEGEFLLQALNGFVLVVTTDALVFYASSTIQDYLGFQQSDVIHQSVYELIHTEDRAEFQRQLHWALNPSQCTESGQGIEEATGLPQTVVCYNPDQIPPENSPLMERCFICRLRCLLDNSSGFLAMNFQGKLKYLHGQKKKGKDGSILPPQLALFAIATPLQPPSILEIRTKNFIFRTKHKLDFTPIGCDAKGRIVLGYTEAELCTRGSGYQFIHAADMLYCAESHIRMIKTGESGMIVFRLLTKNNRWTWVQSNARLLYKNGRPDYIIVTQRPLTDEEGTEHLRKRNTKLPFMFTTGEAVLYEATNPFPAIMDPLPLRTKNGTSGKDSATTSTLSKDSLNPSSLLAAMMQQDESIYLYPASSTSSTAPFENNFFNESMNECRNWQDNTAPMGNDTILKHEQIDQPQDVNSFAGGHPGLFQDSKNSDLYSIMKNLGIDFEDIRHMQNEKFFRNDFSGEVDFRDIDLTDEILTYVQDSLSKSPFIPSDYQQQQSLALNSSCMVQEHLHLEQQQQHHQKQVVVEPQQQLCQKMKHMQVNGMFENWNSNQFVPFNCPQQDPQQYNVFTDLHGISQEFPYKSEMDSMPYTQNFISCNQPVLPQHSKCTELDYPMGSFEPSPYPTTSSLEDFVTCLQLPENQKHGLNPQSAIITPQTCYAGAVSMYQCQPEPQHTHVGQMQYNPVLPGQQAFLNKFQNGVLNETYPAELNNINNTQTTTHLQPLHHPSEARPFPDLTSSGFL

O=C(O)CN(CCOCCOCCN(CC(=O)O)CC(=O)O)CC(=O)O
inactive: Potency [1] | outcome [2] | outcome [3] | Potency [4] | Potency (Aromatase (Homo sapiens)) | Potency [5] | Potency [6] | Potency [7] | outcome [8] | ratio activity, negative = inhibition [9] -4.72% [at 0.55 µM] | activity change, negative = cytotoxicity [10] 11.4% [at 0.55 µM] | viability change, negative = cytotoxic [11] 1.75% [at 0.756 µM] | activity change, negative = cytotoxicity [12] -15.4% [at 0.55 µM] | activation [13] 0.198% [at 0.55 µM]

C=C(C)C(=O)OCCCCCCCC(C)C
inactive: Potency [1] | outcome [2] | outcome [14] | outcome [3] | Potency [15] | Potency [16] | Potency [4] | Potency (Aromatase (Homo sapiens)) | Potency [5] | Potency [6] | Potency [7] | outcome [8] | outcome [10] | Potency [17] | Potency [11] | outcome [12] | outcome [13]

O=C1CCCN1C1CCCCC1
inactive: Potency [1] | outcome [2] | outcome [3] | Potency [15] | Potency [16] | outcome [18] | Potency [4] | Potency (Aromatase (Homo sapiens)) | Potency [5] | Potency [6] | Potency [7] | outcome [8] | Potency [9] | outcome [10] | Potency [11] | outcome [12] | outcome [13]

CCN(Cc1ccncc1)C(=O)C(CO)c1ccccc1 (stereo unspecified)
inactive: Potency [1] | outcome [2] | outcome [3] | Potency [4] | Potency [5] | Potency [6] | Potency [7] | outcome [10] | Potency [11] | outcome [12]
active: Potency (Aromatase (Homo sapiens)) 29.8 µM

CCC=O
inactive: Potency [1] | outcome [2] | outcome [14] | outcome [3] | outcome [18] | Potency [4] | Potency (Aromatase (Homo sapiens)) | Potency [5] | Potency [6] | Potency [7] | outcome [8] | outcome [10] | Potency [17] | Potency [11] | outcome [12]

CN(C)CCCN1c2ccccc2CCc2ccc(Cl)cc21
inactive: outcome [2] | outcome [3] | Potency (Aromatase (Homo sapiens)) | Potency [6] | outcome [12] | outcome [13]
active: Potency [1] 13.3 µM and 17.2 µM | Potency [4] 54.5 µM | Potency [5] 48.6 µM | Potency [7] 27.3 µM | Potency [11] 43.3 µM

CC(C)CNCC(C)C
inactive: Potency [1] | outcome [2] | outcome [3] | Potency [4] | Potency (Aromatase (Homo sapiens)) | Potency [5] | Potency [6] | Potency [7] | outcome [10] | Potency [17] | Potency [11] | outcome [12]

CCOc1ccc(C(=O)OCCN(CC)CC)cc1
inactive: Potency [1] | outcome [2] | outcome [3] | Potency [4] | Potency (Aromatase (Homo sapiens)) | Potency [5] | Potency [6] | Potency [7] | outcome [8] | Potency [9] | outcome [10] | Potency [11] | outcome [12] | outcome [13]

CC(=O)Nc1c(I)cc(I)c(C(=O)O)c1I
inactive: Potency [1] | outcome [2] | outcome [3] | Potency [15] | Potency [16] | outcome [18] | Potency [4] | Potency (Aromatase (Homo sapiens)) | Potency [5] | Potency [6] | Potency [7] | outcome [10] | Potency [17] | outcome [12] | outcome [13]

CC(C)(O)C(=O)c1ccccc1
inactive: Potency [1] | outcome [2] | outcome [3] | Potency [15] | Potency [16] | outcome [18] | Potency [4] | Potency (Aromatase (Homo sapiens)) | Potency [5] | Potency [6] | Potency [7] | outcome [8] | Potency [9] | outcome [10] | Potency [17] | Potency [11] | outcome [12] | outcome [13]

O=C1CCCC(=O)C1
inactive: Potency [1] | outcome [2] | outcome [3] | Potency [4] | Potency (Aromatase (Homo sapiens)) | Potency [5] | Potency [6] | Potency [7] | outcome [8] | Potency [9] | outcome [10] | Potency [11] | outcome [12]

FC1(F)C(F)(F)C(F)(F)C2(F)C(F)(F)C(F)(F)C(F)(F)C(F)(F)C2(F)C1(F)F (stereo unspecified)
inactive: Potency [1] | outcome [2] | outcome [3] | Potency [15] | Potency [16] | Potency [4] | Potency (Aromatase (Homo sapiens)) | Potency [5] | Potency [6] | Potency [7] | outcome [8] | Potency [9] | outcome [10] | outcome [12] | outcome [13]

CCO[Si](CCC1CCC2OC2C1)(OCC)OCC (stereo unspecified)
inactive: Potency [1] | outcome [2] | outcome [3] | Potency [15] | Potency [16] | Potency [4] | Potency (Aromatase (Homo sapiens)) | Potency [5] | Potency [6] | Potency [7] | Potency [9] | outcome [10] | Potency [17] | Potency [11] | outcome [12] | outcome [13]

COCCCOCCCOC
inactive: Potency [1] | outcome [2] | outcome [3] | Potency [15] | Potency [16] | outcome [18] | Potency [4] | Potency (Aromatase (Homo sapiens)) | Potency [5] | Potency [6] | Potency [7] | outcome [8] | outcome [10] | Potency [11] | outcome [12] | outcome [13]

CCCCCSCCCCC
inactive: Potency [1] | outcome [2] | outcome [14] | outcome [3] | Potency [15] | Potency [16] | Potency [4] | Potency (Aromatase (Homo sapiens)) | Potency [5] | Potency [6] | Potency [7] | outcome [8] | outcome [10] | Potency [17] | Potency [11] | outcome [12] | outcome [13]
